Laboratory results: PubChem BioAssay (NCI)
This is part of a sample that, as a whole, favours compounds with a hit. Of some 79,000 tested, about 15% had one in any assay. Cut-off read from the data, not from the text of the source: active = growth inhibition above about 70%; inactive = the rest.

How the values were obtained:
[1] = NCI Yeast Anticancer Drug Screen. Data for the rad50 strain (AID 155);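 note: 0% = growth of vehicle-only cultures of the same strain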; conditions: S. cerevisiae rad50 strain growth inhibition; at 50.0 µM; hits give high values
Method in brief: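 Inhibition values express reduced yeast growth in compound-treated cultures relative to vehicle-treated controls.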

[2] = NCI Yeast Anticancer Drug Screen. Data for the mec2-1 strain (AID 157); conditions: S. cerevisiae mec2-1 strain, at 50.0 µM, hits give high values
Method in brief: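 Compounds were applied to mec2-1 yeast cells. Their growth was then compared with that of vehicle-treated cultures to give growth inhibition.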

[3] = NCI Yeast Anticancer Drug Screen. Data for the sgs1 mgt1 strain (AID 161);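 note: 0% = growth of cultures given vehicle only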; conditions: S. cerevisiae sgs1 mgt1 strain, at 50.0 µM, hits give high values
Method in brief: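 This yeast growth screen uses a strain with defined DNA-repair lesions; compound-treated growth is compared with vehicle-treated growth.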

[4] = NCI Yeast Anticancer Drug Screen. Data for the cln2 rad14 strain (AID 165);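 note: 0% = growth equal to vehicle treated cultures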; conditions: S. cerevisiae cln2 rad14 strain, at 50.0 µM, hits give high values
Method in brief: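 Strain: cln2 rad14 yeast, altered in cell cycle control and DNA damage repair. Read-out: growth inhibition vs vehicle.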

[5] = NCI Yeast Anticancer Drug Screen. Data for the bub3 strain (AID 167); conditions: S. cerevisiae bub3 mutant strain, at 50.0 µM, hits give high values
Method in brief: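 Steps: expose the mutant yeast strain to compound; grow alongside vehicle-treated cultures; measure growth; express inhibition against the vehicle cultures.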

[6] = NCI Yeast Anticancer Drug Screen. Data for the mlh1 rad18 strain (AID 175); conditions: S. cerevisiae mlh1 rad18 strain growth inhibition; at 50.0 µM; hits give high values
Method in brief: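 A repair-deficient yeast strain is exposed to test compound, and growth is scored relative to vehicle-treated controls.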

Measured: growth inhibition

CCCC(C)C1(CC)NC(C)(C)CC(C)O1 (configuration not stated)
inactive: [1] 2.75% | [2] 0.8% | [3] -5.75% | [4] -29.4% | [5] 4.9% | [6] 1.2%

CCCc1cc(-c2ccc(-c3cc(CCC)c(C=O)[nH]3)s2)[nH]c1C=O
inactive: [1] -19% | [2] -19.6% | [3] -31% | [4] -4.9% | [5] -20.1% | [6] -46.9%

COC(=O)Cc1onc(-c2ccccc2)c1[N+](=O)[O-]
inactive: [1] -17.3% | [2] -12.2% | [3] -4.8% | [4] 19.9% | [5] 28.9% | [6] 32%

CC12CCC(=O)C=C1CCC1C2C(O)CC2(C)C1CCC2(O)C(=O)COC(=O)C1C2C=CC(C2)C1C(=O)O (configuration not stated)
inactive: [1] 24.1% | [2] 9.45% | [3] 25% | [4] 12.1% | [5] -6.85% | [6] 25.1%

CC1=NN(C(=O)c2ccc(Cl)cc2)C(=O)/C1=C/c1ccco1
inactive: [1] -8.85% | [2] -28.9% | [3] -22.6% | [4] 9.25% | [5] -2.7% | [6] -24.1%

ClCCCOCc1ccccc1
inactive: [1] 8.2% | [2] -13.2% | [3] 3.65% | [4] 16.4% | [5] 11.9% | [6] 6.3%

C(=N\N=C\c1ccccc1)/c1ccccc1
inactive: [1] 14.7% | [2] 4.65% | [3] 3.5% | [4] -52.5% | [5] -1.15% | [6] 16.6%

CC(C)(Oc1ccc(C(=O)c2ccc(Cl)cc2)cc1Cl)C(=O)N1CCN(CCO)CC1
inactive: [1] -18.9% | [2] -8.65% | [3] 15.9% | [4] 12.3% | [5] 11.3% | [6] 12.9%

O=C1C2C3C=CC(CC3)C2C(=O)C2C3C=CC(C3)C12 (configuration not stated)
inactive: [1] 1.15% | [2] 24.1% | [3] 26.9% | [4] -14.8% | [5] -1.45% | [6] 32.3%

COc1cccc(-n2cnc3c(=S)nc[nH]c32)c1
inactive: [1] 4.2% | [2] -9.3% | [3] 9.7% | [4] -41.6% | [5] -4.85% | [6] 1.9%

COc1cc2c(cc1OC)C(C(c1ccccc1)c1ccccc1)N(C)CC2 (configuration not stated)
inactive: [1] 9.9% | [2] 9.25% | [3] -16.7% | [4] 20.6% | [5] 3.25% | [6] 20.6%

NC1CCC2(O)c3ccccc3C2C1 (configuration not stated)
inactive: [1] -0.95% | [2] 0.05% | [3] 22.2% | [4] 18.9% | [5] 5.7% | [6] 7.35%

Cc1cc(C)c(S(=O)(=O)ONC(=O)OC(C)(C)C)c(C)c1
inactive: [1] 11.8% | [2] -3.9% | [3] -4% | [4] 4.9% | [5] 11.2% | [6] -8.1%

CN(C)c1nnnn1Cc1ccccc1
inactive: [1] -1.35% | [2] -3.8% | [3] -7.25% | [4] -26.3% | [5] 5.65% | [6] 1.8%

Cc1ccc(OC/C=C/c2ccc([N+](=O)[O-])cc2)cc1
inactive: [1] -1.45% | [2] -9.3% | [3] -7.4% | [4] -58.8% | [5] -4.55% | [6] -19.2%

Cc1cc(C)c(F)c(C)c1N
inactive: [1] -32.5% | [2] 17.6% | [3] -22% | [4] -19.4% | [5] -22.1% | [6] -4.3%

CCN1c2ccccc2CC(C#N)(CCN(C)C)c2ccccc21 (configuration not stated)
inactive: [1] 1.5% | [2] 5.45% | [3] 2.65% | [4] -10.8% | [5] 6.95% | [6] -0.35%

CC(=O)/C(C(=N)C(=O)c1ccccc1)=C(\C)O
inactive: [1] -12.1% | [2] 22.5% | [3] 3.5% | [4] -16.6% | [5] 4.3% | [6] 0.25%

COc1ccc2c(c1)C(Cc1ccc(Oc3cc(CC4c5cc(OC)ccc5CC[N+]4(C)C)ccc3OC)cc1)[N+](C)(C)CC2 (configuration not stated)
inactive: [1] -5.9% | [2] 2.75% | [3] -7.45% | [4] -9.55% | [5] -6.5% | [6] -12.2%

O=C(O)CCSC1(SCCC(=O)O)CCCCC1
inactive: [1] -23.9% | [2] -17.9% | [3] -8.55% | [4] -3.25% | [5] -9% | [6] -23.6%

CN(C)CC1CCC/C1=N/OC(=O)c1ccccc1 (configuration not stated)
inactive: [1] 6.85% | [2] -6.7% | [3] -20% | [4] -17.9% | [5] -6.4% | [6] 16.9%

NC(N)=NC(N)=Nc1c(F)c(F)c(F)c(F)c1F
inactive: [1] -17.4% | [2] -33.1% | [3] -11.8% | [4] -14.5% | [5] -3.6% | [6] -20.6%

CN(CCO)c1cnn(CCO)c(=O)c1Cl
inactive: [1] -14.9% | [2] -8.25% | [3] -17.6% | [4] -6.15% | [5] 8.2% | [6] -7.45%

C/C(=N/OC1=CC(=O)CC(C)(C)C1)c1ccccc1
inactive: [1] 1.8% | [2] 0.8% | [3] 0.3% | [4] -52.9% | [5] 24.1% | [6] 0.6%

CN(C)c1nc2nc[nH]c2c(=S)n1C
inactive: [1] 7.45% | [2] 6% | [3] 4.1% | [4] 24.6% | [5] -9.6% | [6] 0.15%

O=c1cc(-c2ccccc2)nc(Sc2ccc([N+](=O)[O-])cc2[N+](=O)[O-])[nH]1
inactive: [1] 1.1% | [2] 0.2% | [3] -11.4% | [4] 2.7% | [5] 2.65% | [6] 8.25%

CC(=O)/C(=C\c1ccccc1)C(=O)CCN(C)C
inactive: [1] 21.9% | [2] 36.6% | [3] 14.4% | [4] 12.2% | [5] 7% | [6] -9.9%

O=C1CC[C@H](NC(=O)Cc2ccccc2)C(=O)N1
inactive: [1] -11.8% | [2] -6.55% | [3] -14.4% | [4] 6.35% | [5] -11.9% | [6] -13.6%

CC(C)(Oc1ccc2c(=O)cc(-c3ccc(Cl)cc3)oc2c1)C(=O)Nc1c(Cl)cccc1Cl
inactive: [1] 16.4% | [2] -20.1% | [3] 6.45% | [4] -14.9% | [5] 2.75% | [6] 16.8%

Cc1nc(N)nc(C)c1N=Nc1ccc(Br)cc1Br
inactive: [1] 41.2% | [2] 4.5% | [3] 20.5% | [4] 5.05% | [5] 0.6% | [6] 15%

N=C(CC(=O)Nc1ccccn1)c1ccccc1
inactive: [1] 1.25% | [2] -28.7% | [3] -23.3% | [4] -32% | [5] -20.9% | [6] -16.6%

Clc1ccc(C(Cl)(Cl)C(Cl)(Cl)Cl)cc1
inactive: [1] 6.65% | [2] 40.4% | [3] -2.15% | [4] -61.2% | [5] 40% | [6] 44.1%

O=C1c2cc(Cl)ccc2OCC1Cl (configuration not stated)
inactive: [1] 37.5% | [2] 22.2% | [3] 14.6% | [4] -25.6% | [5] 18.7% | [6] 7.4%

O=c1[nH]cnc2c1nnn2CCCCCCCCCCCCn1nnc2c(=O)[nH]cnc21
inactive: [1] -5.9% | [2] -10.2% | [3] 4.5% | [4] -4.2% | [5] 12.7% | [6] 24.8%

CCC(O)(c1ccc(OC)cc1)C(c1ccccc1)c1ccccn1 (configuration not stated)
inactive: [1] -1.3% | [2] -8.8% | [3] 6.5% | [4] -16.5% | [5] 2.8% | [6] -0.65%

O=C(O)CSc1ncnc2nc[nH]c12
inactive: [1] 1.6% | [2] -30.2% | [3] 1.9% | [4] 27.6% | [5] -5.25% | [6] -12.9%

O=c1cc(O)cc(CO)o1
inactive: [1] -7.65% | [2] 5.7% | [3] -9.8% | [4] 1.2% | [5] -21.2% | [6] -2.05%
